Records with an inconclusive call do not appear. The source made the active and inactive calls. Calls follow the shape of the dose curve; as a rule, active = well fitted cell-killing curve with a large enough effect; inconclusive = small, poorly fitted or top-dose-only effect, or effect the other way; inactive = flat fitted curve, though single readings scatter.
What was measured:
Assay in all cases: Primary qHTS to identify gynecologic anti-cancer compounds using libraries of approved drugs and bioactive compounds (AID 1345084); also: nearly all actives have a fitted effect of over 55% in size
Conditions in all cases: Gynecologic cancer cell panel viability, ATPlite luminescence, 48 h; series mostly up to 57.5 µM
JEG-3 = test system: JEG-3
In short: (§1)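 Cells, 1,000 per well, plated 16 h, then exposed 48 h at 37 C to compounds. Viability by ATPlite luminescence after 15 min at room temperature.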

OV90 = test system: OV90
In short: as §1

PA-1 = test system: PA-1
In short: as §1

SKOV3 = test system: SKOV3
In short: as §1

Tov-21-G = test system: Tov-21-G
In short: as §1

Tov112D = test system: Tov112D
In short: as §1

Measured: Potency

OC[C@H]1O[C@@H](Oc2ccc3c(c2)OC[C@H]2c4cc5c(cc4O[C@@H]32)OCO5)[C@H](O)[C@@H](O)[C@@H]1O
inactive: all assays above

CC(=O)c1c(C)cc(O[C@@H]2O[C@H](CO)[C@@H](O)[C@H](O)[C@H]2O)cc1O
inactive: all assays above

C=C1CC[C@H]2[C@@H](/C=C(\C)C(=O)[C@@]3(OC(C)=O)C[C@H](C)[C@H](OC(C)=O)[C@@H]3[C@H]1OC(C)=O)C2(C)C
inactive: all assays above

CC1=C(CC(=O)O)c2cc(F)ccc2C1=Cc1ccc(S(C)(=O)=O)cc1
inactive: all assays above

C[C@@H]1C[C@H](O)/C=C/[C@H](O)[C@@H](O)CC(=O)O1
inactive: all assays above

CC1CCC2C(C(=O)O)=CC3CC(C)(C)CC132 (configuration not stated)
inactive: all assays above

Cc1c(N2C(=O)c3ccc(C(=O)O)cc3C2=O)c(=O)n(-c2ccccc2)n1C
inactive: all assays above

C/C=C1/[C@H](O[C@@H]2O[C@H](CO)[C@@H](O)[C@H](O)[C@H]2O)OC=C(C(=O)OC)[C@H]1CC(=O)O[C@@H]1O[C@H](CO)[C@@H](O)[C@H](O)[C@H]1O
inactive: all assays above

COC(=O)C1(Cc2ccc(O)cc2)OC(=O)C(OC)=C1c1ccc(O)cc1 (configuration not stated)
inactive: all assays above

CO[C@@]12CC3[C@@H]([C@@H](O)[C@@H](OC(C)=O)C4[C@](C)(COC(C)=O)CCC[C@]34C)[C@@H](C)C1=CC(=O)O2 (some centres not stated)
inactive: all assays above

C=C1[C@H]2[C@H](O[C@@H]3O[C@H](COC(=O)/C=C/c4cc(OC)c(O)c(OC)c4)[C@@H](O)[C@H](O)[C@H]3O)OC=C(C(=O)O)[C@H]2C[C@@H]1O
inactive: all assays above

Clc1ccc2c(c1)C1=NCCN1c1c(-c3noc(C4CC4)n3)ncn1-2
inactive: all assays above

C=C(C(=O)OC)C1CCC2(C)C(O[C@@H]3O[C@H](CO)[C@@H](O)[C@H](O)[C@H]3O)CC(=O)C(C)C2C1O (some centres not stated)
inactive: all assays above

CC(CCC1C(C(=O)O)=CC(=O)CC1(C)C)O[C@@H]1O[C@H](CO)[C@@H](O)[C@H](O)[C@H]1O (some centres not stated)
inactive: all assays above

COc1cc([C@H]2OC[C@]3(OC(C)=O)[C@@H](c4ccc(O[C@@H]5O[C@H](CO)[C@@H](O)[C@H](O)[C@H]5O)c(OC)c4)OC[C@H]23)ccc1O
inactive: all assays above

CN[C@@H]1[C@@H](O)[C@@H](O[C@@H]2[C@@H](O)[C@H](O[C@H]3O[C@H](CN)[C@@H](O)[C@H](O)[C@H]3O)[C@@H](N)C[C@H]2NC(=O)[C@@H](O)CN)OC[C@]1(C)O
inactive: all assays above

COc1ccccc1[C@@H]1C2=C(CC(C)(C)CC2=O)Nc2n[nH]c(C(F)(F)F)c21
inactive: all assays above

CC(NCc1ccc(OCc2cccc(F)c2)cc1)C(N)=O (configuration not stated)
inactive: all assays above

C=C1CC2(C(=O)O)CC1CCC2C1(C)CCCC2(C)C(=O)OC(O)C21 (configuration not stated)
inactive: all assays above

O=c1ccn(C2OC(CO)C(O)C2O)c(=O)[nH]1 (configuration not stated)
inactive: all assays above

COc1cc(/C=C/c2cc(O)cc(O[C@@H]3O[C@H](CO)[C@@H](O)[C@H](O)[C@H]3O)c2)ccc1O
inactive: all assays above

COCCN(C)Cc1ccc2nc3sc(C(=O)N(C)C4CCCCC4)cn3c2c1
inactive: all assays above
